# Laboratory results: PubChem BioAssay (Tox21)
# Results filed as inconclusive are left out. Unmarked numbers belong to inactive results. The call rests on the fitted dose curve; in most records, active means well fitted cell-killing curve with a large enough effect in the repeat runs; inconclusive means weak or mixed curves; inactive means flat fitted curve, though single readings scatter.
# Experiment: qHTS assay to identify small molecule antagonists of the estrogen related receptor (ERR) signaling pathway - cell viability counter screen (AID 1224818)
# Conditions: ERR reporter cell line viability counter screen; series mostly up to 46.1 µM; viability change, negative = cytotoxic: at the top concentration
# Source text: National Center for Advancing Translational Sciences [NCATS]
# NIH Chemical Genomics Center [NCGC]
# U.S. Environmental Protection Agency [EPA]
# National Institutes of Environmental Health Sciences [NIEHS]
# National Toxicology Program [NTP]
# U.S. Food and Drug Administration [FDA]
# Estrogen related receptors (ERRs), the first orphan nuclear receptors discovered, play an important role in the control of cellular energy metabolism. ERRs are required for high-energy production in response to the environmental challenges. ERR-alpha was also identified as an adverse marker for breast cancer progression; ERR-alpha-positive tumors have a poor prognosis. To screen and to identify environmental compounds that perturb the ERR signaling pathways could provide valuable information for potential therapeutic or preventive measures in the treatment of metabolic disease. To differentiate true ERR antagonists or agonist from cytotoxic substances, the assay is multiplexed with cell viability assay.
# Tox21 Assay Protocol Summary:
# The ERR cells were dispensed at 2,000 cells/5 ul/well in 1536-well white plates using a Multidrop dispenser. After the assay plates were incubated at a 37 C/5% CO2 incubator for 6 hours, 23 nL of compounds dissolved in DMSO, positive and negative controls or DMSO only was transferred to the assay plate by a pin tool. The plates were incubated at 37 C for 17.5 hours. 1 ul/well of CellTiter-Fluor reagent was added into the assay plates using a Flying Reagent Dispenser. After 30 min incubation at 37 C/5% CO2, the fluorescence intensity in the plates was measured using a ViewLux plate reader.
# On the % scale 0 is the no-effect control and ±100 the full control effect.
row,SMILES,"viability change, negative = cytotoxic"
1,CN1CCN(C2=Nc3cc(Cl)ccc3Nc3ccccc32)CC1,-24.9%
2,O=C(c1ccccc1)c1ccc2n1CCC2C(=O)O (stereo unspecified),10.2%
3,NC(N)=N/N=C/c1c(Cl)cccc1Cl,-6.68%
4,CCOC(=O)C1=C(C)NC(C)=C(C(=O)OC)C1c1cccc([N+](=O)[O-])c1 (stereo unspecified),-10.4%
5,CC(C)NCC(O)c1cc(O)cc(O)c1 (stereo unspecified),10.3%
6,COc1ccc([C@@H]2Sc3ccccc3N(CCN(C)C)C(=O)[C@@H]2OC(C)=O)cc1,-8.1%
7,CCN(CC)C(C)CN1c2ccccc2Sc2ccccc21 (stereo unspecified),7.46%
8,CN(C(=O)CCCOc1ccc2[nH]c(=O)ccc2c1)C1CCCCC1,-5.83%
9,CN(C)CC/C=C1\c2ccccc2COc2ccccc21,-3.21%
10,OC(CCN1CCCCC1)(c1ccccc1)C1CCCCC1 (stereo unspecified),-4.35%
11,O=C(O)/C=C/c1cnc[nH]1,11.2%
12,CN(C)CC[C@@H](c1ccc(Br)cc1)c1ccccn1,8.26%
13,CC(C)NCC(O)COc1ccc(CC(N)=O)cc1 (stereo unspecified),0.515%
14,CN(C)C/C=C(/c1ccc(Br)cc1)c1cccnc1,-3.65%
15,CCC(C)N(C)C(=O)c1cc2ccccc2c(-c2ccccc2Cl)n1 (stereo unspecified),-23%
16,CN1CCC(=C2c3ccccc3C=Cc3ccccc32)CC1,-8.54%
